Experimental data as given in PubChem BioAssay (NCATS).
Where “and” joins values, the source holds several entries; their conditions need not be identical. Identical values can stand only once. Inconclusive results are not listed. Where a call stands in place of a potency, no number is given. Values without a mark were called inactive. Calls of active or inactive are those of the source. Calls follow the shape of the dose curve; as a rule, active = well fitted cell-killing curve with a large enough effect; inconclusive = small, poorly fitted or top-dose-only effect, or effect the other way; inactive = flat fitted curve, though single readings scatter. Peptide text beside a SMILES is read from it.

Tested on: CAOV3
Assay: Primary qHTS to identify gynecologic anti-cancer compounds using libraries of approved drugs and bioactive compounds (AID 1345084); also: nearly all actives have a fitted effect of over 55% in size
Conditions: Gynecologic cancer cell panel viability, ATPlite luminescence, 48 h; series mostly up to 57.5 µM
Text: National Center for Advancing Translational Sciences [NCATS] Assay Overview: Chemotherapeutic drug responses vary from cancer to cancer and from patient to patient. These variations could be caused by a number of factors including patient genomic background, tumor mutations, tumor heterogeneity, and aspects of drug treatment. Chemotherapeutic drug resistance is also a common issue and can lead to ineffective treatment and patient death. Here we have profiled the cell killing effects of thousands of compounds to characterize the responses in three gynecological cancers, identify cancer-selective compounds, and understand the diversity of responses to these compounds from pan-cancer suppressors to single cell line selective compounds. In this assay, we screened a 7,914 compound drug library that included approved drug and bioactive compounds in six ovarian, three cervical, and […] placental cancer cell lines using the ATPlite assay for cell viability. […] The cervical cancer cell lines included HeLa, Ca Ski, and C-33 A. The placental cancer cell lines included JEG-3. HEK 293T cells were used as the control cell line to determine the selectivity index. ATPlite is a luminescence based assay reliant on the conversion of a luciferase substrate to light in the presence of ATP. As a cytotoxic compound will suppress growth and decrease the number of cells, the concentration of ATP will decrease, and less light signal will be detected in the well.
Assay Protocol Summary: 1,000 cells in 4 uL of media were dispensed into white, solid bottom 1536-well plates using a Multidrop Combi (Thermo Scientific). The Assay plates were incubated for 16 hours at 37 C with 5% CO2 in assay plates, followed by the addition of 23 nL of DMSO or drug dissolved in DMSO. Each compound was assayed in five concentrations (0.092, 0.46, 2.3, 11.5, and 57.5 uM), using the automated Wako 1536 Pin Tool workstation and incubated at 37 C with 5% CO2 48 hours. 4 uL of ATPlite, the ATP monitoring reagent, was then added to the each well of the assay plates using the Multidrop Combi reagent dispenser followed by incubation for 15 minutes at room temperature. The resulting luminescence was measured using the ViewLux plate reader.
Potency is read from the fitted curve at half-maximal effect.

SMILES | Potency | activity change, negative = cytotoxicity
CN(C)[C@@H](CCOc1cccc2ccccc12)c1ccccc1 | inactive | –
COc1cc2nc(N3CCN(C(=O)C4CCCO4)CC3)nc(N)c2cc1OC (stereo not given) | inactive | –
Cc1ncc([N+](=O)[O-])n1CC(C)O (stereo not given) | inactive | –
CC1(C)NC(=O)N(c2ccc([N+](=O)[O-])c(C(F)(F)F)c2)C1=O | inactive | –
COCCCN1CCC(NC(=O)c2cc(Cl)c(N)c3c2OCC3)CC1 | inactive | –
O=C(NOCC1CC1)c1ccc(F)c(F)c1Nc1ccc(I)cc1Cl | inactive | –
CC(C)[C@H](N)C(=O)OCCOCn1cnc2c(=O)[nH]c(N)nc21 | inactive | –
CN(c1nccc(=O)[nH]1)C1CCN(c2nc3ccccc3n2Cc2ccc(F)cc2)CC1 | inactive | –
COC(=O)[C@H](Cc1ccccc1)NC(=O)[C@@H](N)CC(=O)O (H-Asp-Phe-OMe) | inactive | –
Nc1ncn([C@H]2C[C@H](O)[C@@H](CO)O2)c(=O)n1 | inactive | –
CCC[C@@H]1C[C@@H](C(=O)N[C@@H]([C@H]2O[C@H](SC)[C@H](O)[C@@H](O)[C@H]2O)[C@@H](C)O)N(C)C1 | inactive | –
Cc1c(C(=O)NN2CCCCC2)nn(-c2ccc(Cl)cc2Cl)c1-c1ccc(Cl)cc1 | inactive | –
Cc1nc2n(c(=O)c1CCN1CCC(c3noc4cc(F)ccc34)CC1)CCCC2 | inactive | –
Cc1ccc(S(=O)(=O)NC(=O)NN2CC3CCCC3C2)cc1 (stereo not given) | inactive | –
Nc1cccc2c1CN(C1CCC(=O)NC1=O)C2=O (stereo not given) | inactive | –
Cc1ccc(C(=O)c2cc(O)c(O)c([N+](=O)[O-])c2)cc1 | inactive | –
N=C(N)c1ccc2cc(OC(=O)c3ccc(N=C(N)N)cc3)ccc2c1 | inactive | –
Cc1cc2c(s1)Nc1ccccc1N=C2N1CCN(C)CC1 | inactive | –
NS(=O)(=O)c1cc(C(=O)O)c(NCc2ccco2)cc1Cl | inactive | –
CCN(CCO)CCCC(C)Nc1ccnc2cc(Cl)ccc12 (stereo not given) | – | 21.3% [at 6.55 µM] and 5.51% [at 6.55 µM]

SMILES | Potency | activity change, negative = cytotoxicity
CCCCC(CC)COC(=O)C(C#N)=C(c1ccccc1)c1ccccc1 (stereo not given) | inactive | –
C=CCc1cc(OC)c(O)c(C(=O)NCCO)c1 | inactive | –
CC[C@]1(O)C[C@H]2CN(CCc3c([nH]c4ccccc34)[C@@](C(=O)OC)(c3cc4c(cc3OC)N(C=O)[C@H]3[C@@](O)(C(=O)OC)[C@H](OC(C)=O)[C@]5(CC)C=CCN6CC[C@]43[C@@H]65)C2)C1 | inactive | –
CCC1=C(C)CN(C(=O)NCCc2ccc(S(=O)(=O)NC(=O)NC3CCC(C)CC3)cc2)C1=O (stereo not given) | inactive | –
CC(=O)Nc1ccc(O)cc1 | inactive | –
COc1cc(Nc2c(C#N)cnc3cc(OCCCN4CCN(C)CC4)c(OC)cc23)c(Cl)cc1Cl | 6.31 µM (active) | –
Cc1cc2cc3c(C)cc(=O)oc3c(C)c2o1 | inactive | –
CCOC(=O)c1c(C)n(C)c2ccc(O)cc12 | inactive | –
Cc1ccc(C)c(OCCCC(C)(C)C(=O)O)c1 | inactive | –
Cc1cc(=O)oc2cc(O)ccc12 | inactive | –
CCCc1cc(=O)[nH]c(=S)[nH]1 | inactive | –
CN(C)c1ccc2nc3ccc(=[N+](C)C)cc-3sc2c1 | 3.98 µM (active) | –
CC(=O)O[C@H]1C(=O)[C@@]2(C)C([C@H](OC(=O)c3ccccc3)[C@]3(O)C[C@H](OC(=O)[C@H](O)[C@@H](NC(=O)c4ccccc4)c4ccccc4)C(C)=C1C3(C)C)[C@]1(OC(C)=O)CO[C@@H]1C[C@@H]2O (stereo not given in full) | inactive | –
O=C(O)c1cccnc1Nc1cccc(C(F)(F)F)c1 | inactive | –
Nc1ccc(S(N)(=O)=O)cc1 | inactive | –
CC1=C(C(=O)O)N2C(=O)[C@@H](NC(=O)[C@H](N)C3=CCC=CC3)[C@H]2SC1 | inactive | –
CN(C)C(=O)COC(=O)Cc1ccc(OC(=O)c2ccc(N=C(N)N)cc2)cc1 | inactive | –
CN(C)CCCC1(c2ccc(F)cc2)OCc2cc(C#N)ccc21 (stereo not given) | inactive | –
Cc1ccc(Nc2nccc(N(C)c3ccc4c(C)n(C)nc4c3)n2)cc1S(N)(=O)=O | inactive | –
CN(C)c1ccc(O)c2c1C[C@H]1C[C@H]3[C@H](N(C)C)C(=O)C(C(N)=O)=C(O)[C@@]3(O)C(=O)C1=C2O | inactive | –
